High-throughput results as filed in PubChem BioAssay.
TEAD-YAP block: TEAD-YAP interaction inhibition; HEK-TIYL cells, TEAD-Gal4/YAP UAS-luciferase luminescence; AID 1259422; inhibition, % at 9.12 µM; 640,000 compounds, 1.4% hits; in the data active = inhibition above about 32%;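 also: 0% = median of test compound wells and 100% = reference inhibitor wells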
GPR151 ag: activates the human receptor GPR151 | Q8TDV0 | PathHunter beta-arrestin GPR151 cells, luminescence | activation, % at 11.2 µM | 650,000 compounds, 1% hits | AID 1508602; in the data active = activation above about 4.9%;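 also: 0% = median of compound wells and 100% = cells with positive control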
MITF primary: human MITF inhibition, primary screen; O75030; AID 1259374; AlphaScreen MITF homodimerization, bead proximity signal; inhibition, % at 2.6 µM; 650,000 compounds, 0.91% hits; in the data active = inhibition above about 50%;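 also: 0% = vehicle wells with protein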
FBW7 act: activators of human E3 ligase FBW7. AlphaScreen FBW7–phospho-cyclin E peptide binding, activator screen. normalized activity (activation), % at 26.1 µM. 650,000 compounds, 0.13% hits. AID 1259310. Q969H0; in the data active = normalized activity above about 1.9%;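 also: purified mutant Fbw7 with reduced substrate affinity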
Target sequence (Q969H0 whole entry, looked up): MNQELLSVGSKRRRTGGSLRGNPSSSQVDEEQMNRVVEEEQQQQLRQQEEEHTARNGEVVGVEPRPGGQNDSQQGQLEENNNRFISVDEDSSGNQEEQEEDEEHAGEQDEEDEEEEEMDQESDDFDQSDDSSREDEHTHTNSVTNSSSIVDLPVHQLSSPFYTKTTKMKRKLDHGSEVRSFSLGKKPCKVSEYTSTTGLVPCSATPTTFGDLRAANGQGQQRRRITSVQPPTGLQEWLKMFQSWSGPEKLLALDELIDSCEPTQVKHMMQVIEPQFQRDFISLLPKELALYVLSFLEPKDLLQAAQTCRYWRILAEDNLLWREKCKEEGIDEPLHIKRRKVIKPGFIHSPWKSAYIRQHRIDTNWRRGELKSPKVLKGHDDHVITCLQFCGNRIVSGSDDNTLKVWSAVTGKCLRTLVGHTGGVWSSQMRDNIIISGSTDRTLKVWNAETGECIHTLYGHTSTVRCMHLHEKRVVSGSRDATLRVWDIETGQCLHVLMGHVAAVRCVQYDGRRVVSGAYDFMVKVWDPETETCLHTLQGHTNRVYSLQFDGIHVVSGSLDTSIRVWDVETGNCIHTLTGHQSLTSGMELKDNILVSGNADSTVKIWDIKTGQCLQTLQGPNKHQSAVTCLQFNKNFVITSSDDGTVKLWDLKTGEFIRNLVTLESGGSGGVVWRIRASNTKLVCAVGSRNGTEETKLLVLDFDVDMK
GPR151 conf act: confirmation of human GPR151 activators. GPR151 PathHunter beta-arrestin cells, luminescence, 90 min; % of EA-reagent control over plate median. 6,700 tested, under 10 active. activation, % at 11.2 µM. shares compounds with GPR151 ag;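 active = mean percent activation across replicates above the confirmation screen cutoff of 4.91%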
GPR119 counter: counter-screen for GPR151 activators: effect on human GPR119; shares compounds with GPR151 ag; activation, % at 11.2 µM; GPR119 PathHunter beta-arrestin cells, luminescence, 90 min; 0 = compound-well median, 100 = enzyme-acceptor control; 6,700 compounds, 0.3% hits;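 active = mean percent activation in the counterscreen above 29.09%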;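 also: counterscreen on off-target GPR119 to flag nonselective hits from the GPR151 activator screen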
Numbers without * were called inactive; / = no result shown. Rows were chosen to be rich in hits. Some 3.5% of all compounds tested hit in one or more screens of this group.

SMILES | TEAD-YAP block | GPR151 ag | MITF primary | FBW7 act | GPR151 conf act | GPR119 counter
COc1cc(/C=C2/C(=O)NC(=O)N(c3ccc(C)cc3)C2=O)cc(Br)c1O | -8 | 0 | 1 | 0 | / | /
O=C(/C=C/c1ccccc1Cl)NC(=S)NNC(=O)c1cccs1 | -51 | 5 | 11 | 0 | / | /
Cc1nnc2ccc(SCC(=O)NCc3csc(-c4cccs4)n3)nn12 | -27 | 5.6* | -11 | -1 | 1 | 16
COc1nc(-c2ccccc2Cl)nc2ccccc12 | 1 | 5.2* | 5 | 0 | 1 | -5
c1ccc2c(c1)nc(N1CCCCC1)c1nnnn12 | -3 | 1 | -10 | 0 | / | /
COc1cc2[nH]c(=O)n(CCCC(=O)NCc3ccccc3Cl)c(=O)c2cc1OC | -12 | 6.8* | 0 | 0 | 1 | 4
Cn1nccc1Nc1cc(C(=O)NCCOc2ccccc2)c2ccccc2n1 | 3 | 5.3* | 14 | 0 | -1 | -13
Cc1nc(C)c(-c2csc(Nc3ccc(F)cc3)n2)s1 | -43 | -1 | 8 | 0 | / | /
CCOc1ccc(C2C3CCCCC3=NN2c2nc(C)c(C(C)=O)s2)cc1 (centres undefined) | 4 | 0 | -5 | 0 | / | /
CCOC(=O)c1c(NC(=O)C2C3C=CC(C3)C2C(=O)O)sc2c1CCCCC2 (centres undefined) | 16 | 5.5* | 5 | 0 | 0 | -7
OCC1(Cc2ccccc2)CCN(Cc2cccc3nonc23)CC1 | 2 | 2 | 0 | 0 | / | /
Cc1ccc(C)c(OCCOCCNC(C)(C)C)c1 | 2 | 0 | 33 | 0 | / | /
CCc1ccccc1NC(=O)COc1ccc(C#N)cc1 | -6 | 7.5* | 15 | 1 | 1 | 4
CC(NS(C)(=O)=O)c1ccccc1 (centres undefined) | 4 | 6.3* | -5 | 0 | 0 | -1
CC(C)N(CCNc1nc(-c2ccc(N3CCOCC3)nc2)nc2c1ncn2C(C)C)C(C)C | 19 | 3 | -14 | 0 | / | /
c1ccc(Cn2cc(-c3ccc(Nc4nccc(-c5cncc(N6CCOCC6)c5)n4)cc3)cn2)cc1 | 31 | 6.8* | 2 | 0 | 1 | 24
O=C(CC1Sc2ccccc2NC1=O)NCc1ccc2c(c1)OCO2 (centres undefined) | 2 | 7.3* | 1 | 0 | -1 | -11
CC(C)c1ccc(NS(=O)(=O)c2ccc3[nH]cc(C(=O)N4CCCC4)c(=O)c3c2)cc1 | -5 | 9.7* | 49 | 0 | 1 | 4
COC(=O)CC(NC1CCN(c2ccc(CC(=O)N3CCCC3)cc2)CC1)C(=O)OC (centres undefined) | -10 | 6.1* | 8 | 0 | 1 | 23
CCCOc1ccc2c(c1)CC(c1nc3ccc(-c4cn[nH]c4)cc3[nH]1)CO2 (centres undefined) | -8 | -1 | -3 | 0 | / | /
COc1cccc(CNC(=O)CSc2nc3c(oc4ccccc43)c(=O)n2CCCOC(C)C)c1 | 1 | 6.5* | 2 | 0 | -1 | -13
Cc1cc(=O)[nH]c(N/N=C/c2ccc(-c3ccccc3)cc2)n1 | 7 | 0 | 5 | 0 | / | /
Cc1cccc(-c2noc(CCC(=O)N(C)C)n2)c1 | -42 | -4 | -7 | 0 | / | /
Cc1cccc(N(Cc2c(F)cccc2Cl)S(C)(=O)=O)c1 | 6 | 6.9* | 5 | 1 | -1 | -14
O=C(COc1ccccc1)Nc1ccccc1NC(=O)COc1ccccc1 | 14 | 5.8* | -3 | 0 | 0 | 5
SMILES | TEAD-YAP block | GPR151 ag | MITF primary | FBW7 act | GPR151 conf act | GPR119 counter
Cc1nnn(-c2nonc2N)c1C(=O)N/N=C1\CCc2ccccc21 | -4 | 3 | 6 | 0 | / | /
N#Cc1ccc(Oc2ccc(NC(=O)/C=C\C(=O)O)cc2)cc1 | -5 | 5.3* | 5 | 0 | 1 | 9
COc1ccc(C(Nc2cccc(C)n2)c2ccc3cccnc3c2O)cc1 (centres undefined) | 88* | 6.7* | 22 | 0 | 0 | -1
Cc1ccc(NC(=O)N2CCCCCC2)cc1Cl | -58 | 2 | 5 | 0 | / | /
COC(=O)CN(c1ccc(C)cc1)S(=O)(=O)c1c(C)[nH]c(=O)[nH]c1=O | 2 | 2 | 6 | 0 | / | /
CCOC(=O)c1nnn(-c2nonc2N)c1CN1CCN(C(c2ccccc2)c2ccccc2)CC1 | 5 | -1 | 0 | 0 | / | /
